A short description of test [1]: inhibitors of TNFa-induced NFkB p65 translocation, primary screen, imaging, HUVEC, MLSMR starter and 10KST1 sets (AID 438;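 active means inhibition above 20% together with a positive visual image hit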;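 further: compound added about 3h40 before a 20 min TNFalpha stimulation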;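 on inhibition: signal is the nuclear over cytoplasmic p65 intensity ratio per well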). To be noted: HUVEC TNFa-induced p65 nuclear translocation; cell count: measured here: nuclei count (cytotoxicity indicator), at 2.08 µM; inhibition: at 2 µM, stronger effect = higher value, 0% TNFa-plus-vehicle, 100% no-TNFa wells.
The nature of test [2]: reduction of polyQ htt aggregates in cells – imaging, exon1htt(103Q)mCFP cells, high-content imaging, primary screen (AID 483;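 active means visual image review flags a hit and inhibition of aggregation exceeds 20%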;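 further: compound exposure lasted 3 days before fixation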;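 on nuclei count: percent of the per-plate median nuclei count of sample wells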). To be noted: exon1htt(103Q)mCFP cell line, aggregate imaging, at 2 µM; inhibition of aggregation: stronger effect = higher value; nuclei count: measured here: cell count, toxicity.
Test [3] is described as follows: endothelial E-selectin expression blockers – imaging, HUVEC, immunofluorescence, MLSMR starter and 10KST1 sets, primary screen (AID 487;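 active means visually confirmed hit in the image check and inhibition above 20%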;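 on inhibition: signal is fraction of cell area covered by stained E-selectin grains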;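 on nuclei count: 100% = median nuclei count of all wells on the same plate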). To be noted: HUVEC TNFalpha-induced E-selectin immunofluorescence imaging, at 2 µM; inhibition: stronger effect = higher value; nuclei count: measured here: cell number, toxicity.
A short description of test [4]: Primary imaging screen for DUSP6 inhibitors that restore phospho-Erk in transfected HeLa cells, chemical complementation (AID 609;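 active means compounds giving at least 50% inhibition in the cell-based MKP-3 phosphatase rescue imaging test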;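 on inhibition: phospho-Erk level distribution per well compared with pooled transfected vehicle control wells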). To be noted: HeLa MKP-3 transfected, phospho-Erk imaging KS statistic, at 10 µM, cells stimulated with TPA for 15 min.
In test [5] the target is Dual specificity protein phosphatase 6 (Homo sapiens) (UniProt Q16828). Described as above. To be noted: HeLa MKP-3 transfected, phospho-Erk imaging KS statistic; at 10 µM; stronger effect = higher value; cells stimulated with TPA for 15 min.
Test [6] has as its target Voltage-gated potassium channel subunit beta-2 (Rattus norvegicus) (UniProt P62483). Briefly: inhibitors of rat Kvbeta2 reductase activity – biochemical, NADPH fluorescence, primary screen (AID 622;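 active means fluorescence slope higher than the sample average by over 3 SD, cut at about -0.22 in these data, passing the limit was not always enough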;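 further: slope of raw intensity against log time taken from 70 to 1610 s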). To be noted: recombinant KvBeta, 4-cyanobenzaldehyde reduction, at 10 µM, stronger effect = higher value.
The target is the same in test [7]. Briefly: enhancers of rat Kvbeta2 NADPH turnover – biochemical, NADPH fluorescence, primary screen (AID 623;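 active means NADPH fluorescence slope more negative than the mean of all samples by about 3 SD, 99.7% confidence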;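 further: fluorescence intensity change per second fitted from 20 to 320 s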). To be noted: Recombinant KvBeta, NADPH fluorescence decrease slope, 10 min; at 10 µM; stronger effect = lower value.
The target of test [8] is Alpha-2C adrenergic receptor (Homo sapiens) (UniProt P18825). Nature of the test: compounds altering alpha2C-coupled GIRK flux – cell-based, HEK293 alpha2C/GIRK1/2, thallium flux, primary screen (AID 624;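 active means fluorescence slope after compound addition differing from the mean of all screened samples at 99.7% confidence, in either direction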;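 further: slope of fluorescence ratio to pre-addition baseline per second over 15 to 24 s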). To be noted: thallium flux BTC fluorescence, at 10 µM, actives lie on both sides.
Test [9] in a line: inhibitors of larval lipid processing in zebrafish, primary screen, whole organism, PED6 fluorescence, gall bladder and intestine (AID 686;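 active means a full or partial loss of lipid-probe fluorescence in the fish gall bladder, intestine or both, judged by eye; inactive means no fluorescence loss, or compound toxic to the fish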;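 further: larvae 5 to 7 days old with five fish per well; signal comes from phospholipase A2 cleavage of quenched PED6 carried via bile; overnight exposure to compound and PED6 before scoring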). To be noted: Zebrafish larvae PED6 lipid processing, fluorescence scoring; screened at 20 µM (by protocol).
Test [10] in a line: loss of swimming-algae plug formation – whole organism, Chlamydomonas reinhardtii, WT vs cilia-less mutant, absorbance, 96-well, primary screen (AID 463189).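 Further: 0% = wild type cc124 cells in DMSO and 100% = ciliumless bld1 mutant cells.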 To be noted: Chlamydomonas reinhardtii gravitaxis, OD600 absorbance, 2 days; at 10 µM; stronger effect = higher value.
Test [11] can be described thus: blockers of RIG-like receptor reporter activation – cell-based, Sendai virus stimulus, luciferase, 10K MLSCN set, TLR/RLR signaling modifier project, primary screen (AID 602276;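 active means inhibition at or above 50% at 10 µM; inactive means inhibition below 50%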;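 further: firefly luciferase from ISG56 promoter only with Renilla not read in this screen; 0% = Sendai virus plus DMSO and 100% = medium plus DMSO without virus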). To be noted: HEK293 RL24 IRF3 luciferase reporter, at 10 µM, stronger effect = higher value.
Test [12] in a line: TLR3 IRF3 reporter activation blockers – cell-based, poly I:C stimulus, luciferase, 10K MLSCN set, primary screen (AID 602277;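 active means inhibition of the reporter signal at or above 50%; inactive means inhibition below 50%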). To be noted: HEK293-TLR3 RL24 IRF3 luciferase reporter, at 10 µM, stronger effect = higher value. A general note: A reporter such as luciferase makes a cellular process visible.
The mark [13] stands for this setting: measured here: cell density z-score.
The mark [14] stands for this setting: measured here: nuclear c-Myc green intensity z-score.
Setting [15] is: measured here: nuclear pErk red intensity z-score, stronger effect = higher value.

Several values for one entry are separate records, joined by “and”; a condition that tells them apart may be missing. Identical values can stand only once. Some compounds were tested as several samples or in several runs, with calls that do not always agree. Activity calls are given as the source filed them.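 How the source made its calls, unless noted: active means inhibition at or above 50% relative to wild type and mutant plate controls; inactive means inhibition below 50%.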

Voltage-gated potassium channel subunit beta-2 (Rattus norvegicus), sequence (P62483 whole entry, looked up): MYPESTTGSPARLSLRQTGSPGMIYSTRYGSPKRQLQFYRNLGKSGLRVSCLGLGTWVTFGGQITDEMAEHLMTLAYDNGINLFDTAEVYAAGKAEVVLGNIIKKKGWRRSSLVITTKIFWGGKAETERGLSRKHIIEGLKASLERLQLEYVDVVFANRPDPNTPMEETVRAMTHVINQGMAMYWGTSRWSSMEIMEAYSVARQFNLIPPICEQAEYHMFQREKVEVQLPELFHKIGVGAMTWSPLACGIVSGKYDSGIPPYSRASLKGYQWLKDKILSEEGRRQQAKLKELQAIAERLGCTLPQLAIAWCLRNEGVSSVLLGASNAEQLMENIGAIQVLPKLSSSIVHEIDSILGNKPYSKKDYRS
Alpha-2C adrenergic receptor (Homo sapiens), sequence (P18825 whole entry, looked up): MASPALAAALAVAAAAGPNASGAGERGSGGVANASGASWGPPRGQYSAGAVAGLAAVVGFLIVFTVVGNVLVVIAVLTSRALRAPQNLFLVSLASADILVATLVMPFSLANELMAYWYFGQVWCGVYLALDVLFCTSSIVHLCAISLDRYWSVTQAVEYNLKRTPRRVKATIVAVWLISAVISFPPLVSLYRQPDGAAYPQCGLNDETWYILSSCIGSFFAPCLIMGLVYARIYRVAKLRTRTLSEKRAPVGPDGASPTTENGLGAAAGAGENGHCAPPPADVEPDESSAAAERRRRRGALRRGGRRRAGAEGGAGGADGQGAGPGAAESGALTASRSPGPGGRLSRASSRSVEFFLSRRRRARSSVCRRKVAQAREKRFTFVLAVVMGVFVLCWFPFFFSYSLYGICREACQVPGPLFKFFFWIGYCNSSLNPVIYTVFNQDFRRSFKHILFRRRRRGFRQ
Dual specificity protein phosphatase 6 (Homo sapiens), sequence (Q16828 whole entry, looked up): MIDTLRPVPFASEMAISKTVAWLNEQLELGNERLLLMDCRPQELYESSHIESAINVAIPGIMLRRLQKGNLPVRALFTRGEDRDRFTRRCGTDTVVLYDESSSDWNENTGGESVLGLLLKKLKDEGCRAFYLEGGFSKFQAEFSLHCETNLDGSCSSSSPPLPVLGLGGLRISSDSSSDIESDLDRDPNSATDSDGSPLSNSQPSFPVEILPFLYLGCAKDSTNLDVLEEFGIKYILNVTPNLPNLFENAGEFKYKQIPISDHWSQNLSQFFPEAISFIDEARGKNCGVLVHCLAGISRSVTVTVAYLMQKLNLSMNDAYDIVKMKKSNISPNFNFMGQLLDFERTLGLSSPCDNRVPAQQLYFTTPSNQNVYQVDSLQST

In general, inhibition refers to the drop in the measured response relative to a control, in per cent. On to `CCN(CCCCOC(=O)c1ccc(OC)c(OC)c1)C(C)Cc1ccc(OC)cc1` (stereo not given), for which the cell count in [1] amounted to 635. Besides, the inhibition in test [1] is -4.8% (inactive); in [3], -106% (inactive); in [5] it was 9.37% (inactive); in [10] it was 55.2% (active); in test [11], -44.7% (inactive); in test [12] it was 57.4% (active). Moreover, in [2], the inhibition of aggregation was -7.1% (inactive). In addition, the nuclei count in test [2] amounted to 96.1%; in test [3] it was 138%. For the same compound, the z-score in test [4] (setting [13]) was 0.515; in test [4] (setting [14]), -0.208; in [4] (setting [15]) it was -0.515. In [6], the fluorescence slope is -0.488 (inactive). Besides, in test [7], the NADPH fluorescence slope was -7.4e-05 (inactive). In addition, the slope in [8] was 0.00442 (inactive). Besides, the result in test [9] was inactive.

As to `CC1=C(c2ccc(Cl)cc2)[N+](=O)C(C)(C)N1[O-]`, the cell count in test [1] came to 523. The inhibition is -5.6% (inactive) in [1]; -69.5% (inactive) in [3]; 6.04% (inactive) in [5]; 21.6% (inactive) in test [10]; -0.683% (inactive) in [11]; 15.7% (inactive) in test [12]. Also, the inhibition of aggregation in test [2] was 8.9% (inactive). In addition, the nuclei count was 94.8% in test [2] and 124% in [3]. For the same compound, the z-score is 0.834 in test [4] (setting [13]), -1.84 in test [4] (setting [14]) and 0.735 in test [4] (setting [15]). The fluorescence slope in test [6] is -0.408 (inactive). The NADPH fluorescence slope in [7] is -7.3e-06 (inactive). In addition, in [8], the slope is 0.00633 (inactive). Also, the compound was classed as inactive in [9].

Turning to `Nc1ccc(S(=O)(=O)Nc2ccccn2)cc1`, the cell count in [1] stood at 684. In addition, the inhibition in test [1] was 5.6% (inactive); in test [3], -123% (inactive); in [5], 12.4% (inactive); in test [10], 4.41% (inactive); in test [11], 12.4% (inactive); in test [12] it was 42.5% (inactive). The inhibition of aggregation in [2] is 15.6% (inactive). For the same compound, the nuclei count in test [2] was found to be 101%; in test [3], 131%. The z-score was -1.05 in test [4] (setting [13]), -1.54 in test [4] (setting [14]) and 0.683 in test [4] (setting [15]). In addition, the fluorescence slope in test [6] was -0.459 (inactive). Further, the NADPH fluorescence slope in test [7] is -4.9e-05 (inactive). Besides, in [8], the slope is 0.00448 (inactive). In addition, the call in [9] was inactive.

Consider `CN(C)CCC=C1c2ccccc2CCc2ccccc21`, for which, in [1], the cell count was 541. The inhibition in test [1] is -3.1% (inactive); in test [3] it was -17.7% (inactive); in test [5], -0.493% (inactive); in test [10], 6.87% (inactive) and 12.5% (inactive); in test [11] it was -9.05% (inactive); in [12] it was 51% (active). Besides, the inhibition of aggregation in test [2] is 2.1% (inactive). Also, the nuclei count in test [2] was found to be 107%; in test [3], 126%. The values for the z-score in test [4] (setting [13]), in test [4] (setting [14]) and in [4] (setting [15]) were 0.892, -0.494 and 0.732, respectively. Besides, the fluorescence slope in test [6] is -0.449 (inactive). The NADPH fluorescence slope in test [7] is -6.5e-05 (inactive). Also, the slope in test [8] was 0.00605 (inactive). Besides, in test [9], the compound was classed as inactive.

With `CNCCC=C1c2ccccc2CCc2ccccc21`, in test [1], the cell count is 525. The inhibition in test [1] was 0.8% (inactive); in test [3] it was -20.7% (inactive); in test [5] it was -10.4% (inactive); in [10], 34% (inactive) and 30.7% (inactive); in test [11], 29.4% (inactive); in [12] it was 43.5% (inactive). Further, in [2], the inhibition of aggregation is 8% (inactive). Also, the nuclei count in test [2] was 77%; in test [3] it was 117%. Besides, the z-score in test [4] (setting [13]) was -0.881; in test [4] (setting [14]) it was -0.123; in [4] (setting [15]), 2.59. The fluorescence slope in [6] is -0.521 (inactive). In addition, the NADPH fluorescence slope in test [7] is -4.9e-05 (inactive). Further, the slope in [8] was 0.00426 (inactive). Moreover, the compound was classed as inactive in test [9].

Consider `CCOC(=O)CC(=O)CSc1[nH]c(=O)cc(C)c1C#N`, for which the cell count in test [1] was found to be 653. Moreover, the inhibition was -6% (inactive) in test [1]; 28.4% (inactive) in [3]; 11% (inactive) in test [5]; 6.76% (inactive) in [10]; 3.57% (inactive) in [11]; 10% (inactive) in test [12]. For the same compound, the inhibition of aggregation in [2] is 5.4% (inactive). The nuclei count in test [2] was found to be 96.3%; in test [3] it was 132%. Also, the z-score was -1.3 in test [4] (setting [13]), 0.221 in test [4] (setting [14]) and -0.165 in test [4] (setting [15]). For the same compound, the fluorescence slope in test [6] was -0.403 (inactive). In addition, in test [7], the NADPH fluorescence slope was -6.7e-05 (inactive). In addition, the slope in test [8] was 0.0053 (inactive). The compound was classed as inactive in test [9].

Turning to `O=C(O)Cc1ccc(-c2ccccc2)cc1`, the cell count in test [1] was 636. In addition, the inhibition was -3% (inactive) in test [1]; -30.6% (inactive) in test [3]; 19% (inactive) in test [5]; -15% (inactive) in test [10]; 8.68% (inactive) in test [11]; 34.8% (inactive) in [12]. The inhibition of aggregation in test [2] is -7.3% (inactive). Further, the figures for the nuclei count in test [2] and in [3] were 105% and 123%, respectively. The z-score in test [4] (setting [13]) was 1.25; in test [4] (setting [14]), 0.515; in test [4] (setting [15]), -0.372. For the same compound, the fluorescence slope in test [6] is -0.444 (inactive). For the same compound, the NADPH fluorescence slope in test [7] is -4.7e-05 (inactive). Besides, the slope in [8] was 0.00497 (inactive). The call in [9] was inactive.

With `CCCCCCCC(=O)OCC(=O)[C@@]1(O)CC[C@H]2[C@@H]3CCC4=CC(=O)CC[C@]4(C)[C@H]3[C@@H](O)C[C@@]21C`, in [1], the cell count was 531. Besides, the inhibition is -8.2% (inactive) in test [1]; 3.4% (inactive) in test [3]; -8.38% (inactive) in test [5]; -10.8% (inactive) in test [10]; 15.2% (inactive) in test [11]; 49.5% (inactive) in test [12]. Also, the inhibition of aggregation in [2] was -25.1% (inactive). Besides, the nuclei count in test [2] came to 92.7%; in test [3] it was 107%. Also, the z-score was -0.552 in [4] (setting [13]), -1.25 in test [4] (setting [14]) and -0.122 in test [4] (setting [15]). In test [6], the fluorescence slope was -0.503 (inactive). Also, the NADPH fluorescence slope in test [7] is -5.1e-05 (inactive). The slope in test [8] is 0.0075 (inactive). In addition, the outcome in [9] was inactive.

Consider `OCCN1CCN(CCCN2c3ccccc3Sc3ccc(C(F)(F)F)cc32)CC1`, for which the cell count in test [1] is 606. In addition, the inhibition was 2% (inactive) in test [1]; -56.8% (inactive) in test [3]; -10.4% (inactive) in test [5]; -10.6% (inactive) and 145% (active) in test [10]; 12.2% (inactive) in test [11]; 58.3% (active) in [12]. The inhibition of aggregation in test [2] is 4.9% (inactive). In addition, the nuclei count was found to be 91.7% in test [2] and 127% in test [3]. The values for the z-score in test [4] (setting [13]), in test [4] (setting [14]) and in [4] (setting [15]) were 0.204, 0.276 and 0.714, respectively. The fluorescence slope in test [6] was -0.544 (inactive). Moreover, in [7], the NADPH fluorescence slope was -5.6e-05 (inactive). Besides, the slope in test [8] is 0.00393 (inactive). For the same compound, the outcome in [9] is “active; no signal in intestine only”.

For the compound `COc1ccc2c(c1OC)C(=O)O[C@@H]2[C@H]1c2c(cc3c(c2OC)OCO3)CCN1C`, in [1], the cell count turned out to be 567. Moreover, the inhibition was 1.8% (inactive) in test [1]; -22.4% (inactive) in [3]; 23.4% (inactive) in [5]; -5.91% (inactive) and 3.65% (inactive) in test [10]; 0.328% (inactive) in [11]; 32.2% (inactive) in [12]. The inhibition of aggregation in test [2] is 0.2% (inactive). The nuclei count is 97.2% in [2] and 112% in test [3]. Also, the values for the z-score in test [4] (setting [13]), in [4] (setting [14]) and in test [4] (setting [15]) were 0.15, -0.163 and -0.0552, respectively. The fluorescence slope in [6] was -0.46 (inactive). Besides, the NADPH fluorescence slope in test [7] is -6.4e-05 (inactive). For the same compound, in test [8], the slope is 0.00541 (inactive). Besides, the compound was classed as inactive in test [9].

These data come from PubChem BioAssay.
